M1 antag – blocks the rat M1 muscarinic receptor response to acetylcholine; CHO-M1 cells, Fluo-4 calcium, ACh EC80 antagonist mode; stronger effect = lower value; B-score at 10 µM; hit rate 3.4% among 64,000; AID 628;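 active means calcium fluorescence response, raw or row-and-column corrected B-score, differing from the plate sample mean either way at a set confidence level, mostly lower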
D1 allo mod – allosterically modulates the human D1 dopamine receptor. P21728. HEK293 D1, CRE-luciferase, dopamine EC30 potentiation; actives deviate in either direction. B-score at 10 µM. hit rate 5.9% among 58,000. AID 641;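 active means luminescence count or its row- and column-corrected plate score outside the 99.7% band of the plate's sample wells, on either side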
hDAT+cocaine – human DAT dopamine uptake with cocaine, either direction | Q01959 | LLC-PK1 hDAT cells, [14C]-dopamine uptake with cocaine IC80; actives deviate in either direction | B-score at 10 µM | hit rate 1.3% among 110,000 | AID 449768;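 active means Z score or B-score, a plate-position-corrected score, falls beyond the plate's 99.7% confidence bounds, in either direction; inactive means both scores lie inside the 99.7% bounds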;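 further: scored against the spread of the other compound wells on the same plate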
Target sequence (Q01959 whole entry, looked up): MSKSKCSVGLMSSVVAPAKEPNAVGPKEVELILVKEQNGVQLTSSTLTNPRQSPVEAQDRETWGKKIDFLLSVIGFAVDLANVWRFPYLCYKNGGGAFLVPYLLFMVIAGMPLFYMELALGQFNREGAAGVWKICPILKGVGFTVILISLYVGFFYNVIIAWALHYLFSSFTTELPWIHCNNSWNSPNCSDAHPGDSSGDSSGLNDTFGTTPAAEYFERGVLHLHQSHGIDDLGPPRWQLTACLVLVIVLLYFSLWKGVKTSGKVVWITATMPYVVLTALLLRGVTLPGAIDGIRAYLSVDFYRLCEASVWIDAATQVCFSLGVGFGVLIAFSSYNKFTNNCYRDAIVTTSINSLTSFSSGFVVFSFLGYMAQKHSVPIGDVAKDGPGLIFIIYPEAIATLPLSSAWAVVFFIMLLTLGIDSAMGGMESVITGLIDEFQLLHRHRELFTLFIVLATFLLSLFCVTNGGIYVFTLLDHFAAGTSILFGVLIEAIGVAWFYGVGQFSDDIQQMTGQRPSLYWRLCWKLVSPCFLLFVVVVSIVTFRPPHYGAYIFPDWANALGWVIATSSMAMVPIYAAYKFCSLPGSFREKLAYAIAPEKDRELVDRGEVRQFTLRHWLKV
FXIa inh mix – blocks human factor XIa in pooled compound mixtures; purified FXIa, fluorogenic substrate; inhibition, % at 5 µM; hit rate 0.19% among 62,000; AID 680;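 further: each value is inhibition by a whole ten-compound pool holding the compound; 0% = enzyme with no mixture and 100% = wells lacking enzyme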
FXIIa inh mix – blocks human factor XIIa in pooled compound mixtures. purified FXIIa, fluorogenic substrate. P00748. hit rate 0.2% among 62,000. AID 684. inhibition, % at 5 µM;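 further: 0% = enzyme without compound and 100% = no enzyme blank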
M1 ag – M1 muscarinic receptor agonism; CHO-M1 cells, Fluo-4 calcium fluorescence, agonist mode; stronger effect = higher value; AID 626; B-score at 10 µM; hit rate 3% among 64,000;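 active means fluorescence rise, raw or as B-score row- and column-corrected plate score, outside the 99.7% band of its plate's samples, either direction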
M1 ag confirm – rat M1 muscarinic agonism, confirmation; fluorescence change (max-min) at 10 µM; CHO-M1 cells, Fluo-4 calcium fluorescence, agonist mode; actives lie on both sides; shares compounds with M1 ag; hit rate 19% among 1,700;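 active means fluorescence change differs from the solvent-only DMSO control mean at a set confidence level in both duplicate runs; inconclusive means differs from solvent-only control mean in just one of two runs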;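 further: an EC20 dose of acetylcholine follows compound addition during the same imaging run; raw fluorescence intensity difference in instrument units with no normalization to controls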
M4 ag counter – counter-screen for M1 agonists: activity at rat M4 receptor. shares compounds with M1 ag. CHO M4/Gqi5 cells, Fluo-4 calcium fluorescence, agonist mode; actives lie on both sides. fluorescence change (max-min) at 10 µM. hit rate 9% among 1,700;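 active means fluorescence change differing from the plate's solvent-only control wells at 99.7% confidence in both duplicates, whether higher or lower; inconclusive means differs from solvent controls in only one of two duplicates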
Starred values were filed as active, the others as inactive; ? = inconclusive; . = not tested or not shown. Sampled rows, rich in hits. Any-hit rate of the full collection: about 7.4%. Unless noted, no stated cut-off is given here; in the data, active means inhibition above about 20% (passing the limit was not always enough); inactive means the rest.

SMILES	M1 antag	D1 allo mod	hDAT+cocaine	FXIa inh mix	FXIIa inh mix	M1 ag	M1 ag confirm	M4 ag counter
O=C(O)c1ccccc1-c1ccc(/C=c2\sc3nc4cc(Br)cnc4n3c2=O)o1	-0.467	-0.129	-0.491	10.3	3.8	52.8*	136*	?
O=S(=O)(c1cccc(S(=O)(=O)N2CCC(N3CCCCC3)CC2)c1)N1CCOCC1	-1.79	-0.0721	-0.491	5.4	1.9	5.89*	-14.3	-18.4
COc1ccccc1NC(=O)c1ccc(N)cc1	-0.112	0.133	-0.522	18.0	-16.2	-1.2	.	.
COc1ccc(-n2nc(C(=O)NCC(=O)NCC3CCCO3)c3ccccc3c2=O)cc1 (stereo not given)	0.0565	0.0438	-0.0612	7.5	11.7	-0.377	.	.
N=c1oc2c3c4c(cc2cc1C(=O)Nc1ccccc1)CCCN4CCC3	-15.1*	.	-0.0502	-3.0	6.4	221*	3358*	2806*
O=C(c1nc(-c2ccccc2)n(-c2ccccc2)n1)N1CCN(S(=O)(=O)c2ccccc2)CC1	-3.78*	-0.39	1.81	1.7	0.9	3.84*	-8.01	?
COc1ccc(C(OC(=O)c2cccs2)C(=O)NCC2CCCO2)cc1 (stereo not given)	.	.	0.0637	.	.	.	.	.
COc1cccc(/C=N/NC(=O)CSc2nnc(C)n2-c2ccccc2)c1OC	.	.	0.435	.	.	.	.	.
CCOC(=O)C1CCN(C(c2cc3ccc(C)cc3[nH]c2=O)c2nnnn2C2CCCCC2)CC1 (stereo not given)	0.174	-0.312	0.52	8.3	24.1	0.518	.	.
c1ccc(Cn2nnnc2C(c2cccnc2)N2CCN(c3ccccc3)CC2)cc1 (stereo not given)	-1.07	-0.125	-0.518	0.1	4.7	6.09*	?	?
O=C(CSc1nc2ccccc2o1)Nc1ccc(Cl)cc1	.	.	-0.0236	.	.	.	.	.
Cc1ccc(Cl)cc1N1CCN(C(=O)c2cc3c(=O)n(C)c4ccccc4c3n2C)CC1	-1.66	-4.05*	0.929	4.8	1.0	7.39*	-11.4	-55.6
c1ccc(Nc2nc(N3CCCCC3)nc(N3CCNCC3)n2)cc1	0.0394	0.864	0.0498	-29.1	7.7	10.7*	-10.2	-22.9
Cc1c(/C=N/n2cnnc2)c2ccccc2n1CCOc1ccccc1	-0.274	-1.2	-0.691	-15.9	1.0	0.101	.	.
CCCC1(C(=O)OCC)NC(c2ccc(N(C)C)cc2)C2C(=O)N(c3ccccc3)C(=O)C21 (stereo not given)	-0.188	-0.732	-0.18	-17.2	1.0	1.47	.	.
COc1ccc(C(=O)Cn2nnc(-c3cccs3)n2)cc1	-0.687	0.0141	-0.733	0.0	-13.2	0.132	.	.
O=C(O)c1ccccc1C1=Nc2ccc(O)cc2Oc2cc(O)ccc21	0.376	-0.748	-0.912	6.1	6.3	31.6*	418*	403*
COc1cc(C2C3CN(C)CC=C3C(C#N)=C(N)C2(C#N)C#N)ccc1OC(C)C (stereo not given)	-0.346	-4.87*	0.925	-9.3	11.4	5.07*	30.4	31.4
O=C(CSc1nnnn1-c1cccc(F)c1)Nc1nc2ccccc2s1	.	.	0.609	.	.	.	.	.
CCN1C(=S)SC(=O)C1=C1C=C(C)N(Cc2ccco2)C(C)=C1	0.169	-1.65	-0.127	8.2	6.3	27*	135*	234*
CC1Cc2ccccc2N1C(=O)c1cc2c(=O)n3ccccc3nc2n1C (stereo not given)	-0.578	-2.11	0.137	2.1	3.1	8.41*	-6.45	-11.9
O=C1c2ccccc2C(=O)N1CCCCN1CCN(CCCCN2C(=O)c3ccccc3C2=O)CC1	-1.95	-1.41	.	5.4	0.2	-0.121	.	.
COc1ccccc1CNC(=O)c1cnc2sccn2c1=O	1.11	0.422	-0.234	-2.5	2.5	-0.304	.	.
COc1cc(OC)c2c(-c3ccccc3)cc(=O)oc2c1C(CCN1CCCC1)c1ccc2c(c1)OCO2 (stereo not given)	.	.	0.879	.	.	.	.	.
C=CCc1ccccc1OCC(O)CN1CCN(C(=O)OCC)CC1 (stereo not given)	-1.35	-2.72	0.667	-5.9	7.9	28.4*	172*	-43.7
SMILES	M1 antag	D1 allo mod	hDAT+cocaine	FXIa inh mix	FXIIa inh mix	M1 ag	M1 ag confirm	M4 ag counter
O=C(CCCc1nc2ccccc2s1)Nc1nccs1	0.593	-0.825	0.132	4.2	11.9	-0.629	.	.
CCCCCCc1cc2cc(-c3nnc(-c4ccccc4O)o3)c(=O)oc2cc1O	3.33*	.	0.476	.	.	317*	781*	843*
COc1ccc(C2CC(=O)N3CN(c4ccc(C)c(Cl)c4)CSC3=C2C#N)cc1OC (stereo not given)	0.0928	.	-0.708	-4.2	-16.3	10.2*	?	-29
COc1cc(Nc2cc(C)nc3ncnn23)cc(OC)c1OC	-0.684	0.602	0.0315	6.2	9.7	4.45*	?	-35.8
Cc1cc(C)cc(OCC(=O)Nc2cccc(-c3nc4ncccc4o3)c2)c1	-0.901	-1.57	-0.0327	5.2	0.2	6.75*	-1.6	-7.76
CCc1ccc(-n2c(Cn3nc(C(F)(F)F)cc3C)n[nH]c2=S)cc1	.	.	-0.0284	.	.	.	.	.
O=C(Nc1cccnc1)c1ccc(Cl)c(S(=O)(=O)N2CCCCCC2)c1	-0.23	0.0685	0.668	4.8	8.4	2.44*	?	-48.2
CCSc1nnc(NC(=O)c2cccc(OCc3c(C)noc3C)c2)s1	-1.1	-0.766	0.794	3.3	9.3	0.218	.	.
O=C(Nc1ccc2c(c1)OCCO2)c1ccc(Br)c(S(=O)(=O)N2CCOCC2)c1	-0.653	0.0167	2	5.0	11.1	10.7*	?	-67.8
C=CCn1c2ccccc2c2nnc(SCc3ccc4nonc4c3)nc21	0.364	1.21	-0.00261	2.3	-3.6	2.27*	-22.1	-44.7
CN1CCCc2cc3c(C(F)(F)F)cc(=O)oc3nc21	-17.3*	2.57	-0.195	-4.2	16.9	429*	2526*	2146*
CCOc1ccc(C2C=C(c3ccc(C)cc3)Nc3ncnn32)cc1 (stereo not given)	-0.857	-0.585	0.341	23.0*	-17.7	5.48*	129*	?
O=C(NCCN1CCN(C(=O)c2cccs2)CC1)C(=O)Nc1ccc(Br)cc1	.	.	0.313	.	.	.	.	.
Cc1cc(C(=O)CSc2nnc(-c3ccco3)o2)c(C)n1-c1ccc2c(c1)OCCO2	-0.29	.	-1.93	6.9	-15.8	12.1*	?	-44.1
NS(=O)(=O)c1ccc(CCNc2ncnc3sccc23)cc1	0.468	-1.88	-0.363	-3.0	4.1	3.07*	0.133	-15.3
CCOC(=O)c1ccc(NC(=O)c2ccc(C)c(S(=O)(=O)N3CCOCC3)c2)cc1	-3.08*	-6.57*	0.28	7.3	0.2	16.2*	10.6	-26.6
CC1CCCC(NC(=O)CSc2nnc(N)s2)C1C (stereo not given)	0.0854	-0.117	0.0587	5.8	-17.0	0.0133	.	.
O=C(NCCN1C(=O)C2C3C=CC(C3)C2C1=O)N1CCOCC1 (stereo not given)	-0.142	0.00418	0.781	-17.1	2.1	0.0657	.	.
O=C(CSc1nnc(-c2ccccc2)n1Cc1ccco1)Nc1ccc2c(c1)OCCO2	-0.0183	0.335	-0.123	16.4	34.4	3.51*	-11.4	-40.2
COc1ccc(N(CC(=O)Nc2cccc(OC)c2)S(=O)(=O)c2c(C)nn(C)c2C)cc1	-0.186	.	0.0107	1.7	1.4	0.622	.	.
